Only some compounds are listed: those with a hit (about 4.6% of all), similar ones and a draw of the others.
DAX1 inh-1 = DAX1 (NR0B1) inhibitors on StAR promoter, primary screen, cell-based, luminescence, SF-1 (NR5A1), full-length DAX-1. HEK293T StAR-luciferase reporter, SF-1/DAX-1 repression relief. inhibition, % at 6.8 µM. 370,000 tested, 1.1% active;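 active means inhibition above the mean over all tested compounds plus 3 SD, cut at about 3.6% in these data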;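 further: 0% = DAX-1 cells with DMSO and 100% = cells lacking DAX-1 with DMSO; higher inhibition means more luminescence from relief of DAX-1 repression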
hgDAF12 agonist = H. glycines DAF-12 receptor agonists, primary screen, cell-based, luminescence, HEK293, GAL4 fusion, UAS-luciferase | activation, % at 6.8 µM | HEK293 GAL4-hgDAF12 UAS-luciferase reporter, agonist luminescence; normalized to butyrate control | 370,000 tested, 1.8% active | Nuclear hormone receptor DAF-12 (Heterodera glycines), GAL4 fusion;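 active means activation above a cutoff set at the mean of all screened compounds plus 3 SD, cut at about 10% in these data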;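 further: 0% = DMSO wells and 100% = sodium butyrate wells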
DAX1 inh-2 = DAX1 (NR0B1) inhibitors, primary screen, cell-based, HEK293, Gal4-DAX1, luciferase luminescence; inhibition, % at 6.75 µM; Nuclear receptor subfamily 0 group B member 1 (Homo sapiens), P51843; 340,000 tested, 0.99% active; HEK293 Gal4-DAX1 luciferase reporter; AID 504766, 2011;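 active means inhibition above the mean over all tested compounds plus 3 SD, cut at about 4.2% in these data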;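 further: 0% = DAX1-transfected cells with DMSO and 100% = empty-vector control cells with DMSO; inhibition shows as a rise in luminescence from relieved DAX1 repression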
hcDAF12 agonist = H. contortus DAF-12 nuclear receptor activators, primary screen, cell-based, luminescence, HEK293, lit1-tk-luc reporter; 370,000 tested, 1.4% active; activation, % at 6.8 µM; HEK293 hcDAF-12 lit1-tk-luc reporter; 0% DMSO, 100% Δ7-dafachronic acid;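 active means activation above the mean of all tested compounds plus 3 SD, cut at about 5.5% in these data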;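 further: 100% = response to 3 µM Δ7-dafachronic acid high control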
Wee1 degr inh = Wee1 degradation inhibitors, primary screen, cell-based, HeLa, Wee1K328M-luciferase, luminescence; Wee1-like protein kinase (Homo sapiens), P30291; HeLa Luc-Wee1K328M stability; 100% = proteasome inhibitor MG132 effect; reporter increase, % at 5 µM; 220,000 tested, 1.2% active; AID 1321, 2008;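 active means activation above the mean of all tested compounds plus 3 SD, set per screening run, cut at about 8.8% in these data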;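 further: cells exposed to compound for 20 h before luminescence read; 0% = DMSO alone and 100% = MG132 at 30 µM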
Target sequence (P30291 whole entry K328M): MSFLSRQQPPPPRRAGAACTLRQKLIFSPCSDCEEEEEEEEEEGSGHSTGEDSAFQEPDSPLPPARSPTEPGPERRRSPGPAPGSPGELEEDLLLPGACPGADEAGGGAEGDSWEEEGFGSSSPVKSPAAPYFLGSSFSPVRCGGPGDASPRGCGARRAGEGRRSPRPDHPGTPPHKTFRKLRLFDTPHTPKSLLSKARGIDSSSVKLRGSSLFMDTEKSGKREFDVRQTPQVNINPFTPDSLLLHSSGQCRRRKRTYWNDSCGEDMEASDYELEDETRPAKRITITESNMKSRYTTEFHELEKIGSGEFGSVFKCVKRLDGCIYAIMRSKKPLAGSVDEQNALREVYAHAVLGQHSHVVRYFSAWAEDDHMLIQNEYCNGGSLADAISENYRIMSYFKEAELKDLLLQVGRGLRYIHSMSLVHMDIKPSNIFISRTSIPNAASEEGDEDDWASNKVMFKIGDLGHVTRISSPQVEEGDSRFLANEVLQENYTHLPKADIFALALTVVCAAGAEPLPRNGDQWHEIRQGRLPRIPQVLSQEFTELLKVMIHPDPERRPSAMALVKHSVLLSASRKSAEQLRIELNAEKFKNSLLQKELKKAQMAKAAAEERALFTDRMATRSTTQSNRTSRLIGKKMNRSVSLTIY
ssDAF12 agonist = S. stercoralis DAF-12 nuclear receptor activators, primary screen, cell-based, luminescence, HEK293, GRIP1 co-expression, lit1-tk-luc; Nuclear hormone receptor DAF-12 (Strongyloides stercoralis); HEK293 ssDAF-12/GRIP1 lit1-tk-luc reporter; % of 3 µM dafachronic acid response; activation, % at 6.8 µM; 370,000 tested, 1% active; AID 652126, 2013;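 active means activation above the mean over all tested compounds plus 3 SD, cut at about 0.9% in these data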;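 further: 0% = DMSO-only wells and 100% = 3 µM delta7-dafachronic acid wells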
LXRb hcDAF ctr = LXR agonists, Gal4 luciferase reporter, confirmation, counter-screen for hcDAF-12 agonist project, cell-based, luminescence, HEK293, H. contortus campaign; shares compounds with hcDAF12 agonist; HEK293 Gal4-LXR tk-luc reporter, 24 h; normalized: DMSO 0%, positive control 100%; activation, % at 6.8 µM; 3,400 tested, under 10 active;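 active means mean percent activation of the reporter above a cutoff set as the average over tested compounds plus their standard deviation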
hcDAF12 ag = H. contortus DAF-12 receptor agonists, confirmation, cell-based, luminescence, HEK293, lit1-tk-luc, triplicate | AID 743032, 2013 | 3,400 tested, 61% active | shares compounds with hcDAF12 agonist | activation, % at 6.8 µM | HEK293 hcDAF-12 lit1-tk-luc reporter; % of Δ7-dafachronic acid response;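 active means mean activation across triplicate tests above the threshold derived from the earlier primary screen, cut at about 5.5% in these data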;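 further: 0% = DMSO only wells and 100% = 3 µM Δ7-dafachronic acid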
Starred values were filed as active, the others as inactive.

For COCCNC(=O)C1(C)CCN(Cc2ccc(C(C)C)cc2)C1 (centres undefined) the results were DAX1 inh-1 -1, hgDAF12 agonist -3, hcDAF12 agonist 0 and ssDAF12 agonist -1.
Cc1ccc2nc(-c3sc4nc(C)cc(C)c4c3N)[nH]c2c1 was read as DAX1 inh-1 4.0*, hgDAF12 agonist 4, DAX1 inh-2 0, hcDAF12 agonist 17*, Wee1 degr inh 2, ssDAF12 agonist 2.3*, LXRb hcDAF ctr 2 and hcDAF12 ag 24*.
Screening c1coc(-c2cnc3ccccc3n2)c1 returned DAX1 inh-1 3, hgDAF12 agonist 8, DAX1 inh-2 4.4*, hcDAF12 agonist 7.8*, ssDAF12 agonist 0, LXRb hcDAF ctr 1 and hcDAF12 ag 5.7*.
`Cc1c(C#N)c(O)n(CCO)c(=O)c1N=Nc1ccc(S(N)(=O)=O)cc1` gave DAX1 inh-1 -1, hgDAF12 agonist -2, DAX1 inh-2 0, hcDAF12 agonist -1, Wee1 degr inh 4 and ssDAF12 agonist -2.
`COc1ccc2oc(=O)c(C(=O)Nc3cccc(C)c3)cc2c1` gave DAX1 inh-1 1, hgDAF12 agonist 6, DAX1 inh-2 0, hcDAF12 agonist 0, Wee1 degr inh -2 and ssDAF12 agonist -1.
Screening CCOC(=O)N=Nc1c(O)n(C)c2ccccc12 returned DAX1 inh-1 0, hgDAF12 agonist 5, DAX1 inh-2 -1, hcDAF12 agonist 7.3*, Wee1 degr inh 7, ssDAF12 agonist 0, LXRb hcDAF ctr 0 and hcDAF12 ag 2.
`CC(C)=CCC[C@H](C)C[C@@H]1Cc2[nH][nH]c(=O)c2[C@H](c2ccc(F)cc2)O1` gave DAX1 inh-1 -1, hgDAF12 agonist 3, hcDAF12 agonist -1 and ssDAF12 agonist 0.
Screening CCN1C[C@@H]2[C@@H]3C(=O)N(Cc4ccccc4)C(=O)[C@@H]3[C@](C)(C1=O)N2C(=O)c1ccc(Br)cc1 returned DAX1 inh-1 0, hgDAF12 agonist 2, DAX1 inh-2 0, hcDAF12 agonist 0 and ssDAF12 agonist -1.
For CSc1ccc(C2NN=C(c3ccccc3)S2)cc1 (centres undefined) the results were DAX1 inh-1 4, hgDAF12 agonist 15*, hcDAF12 agonist 12*, ssDAF12 agonist 2.3*, LXRb hcDAF ctr 2 and hcDAF12 ag 14*.
Screening O=C(CCS(=O)(=O)c1ccc(Cl)cc1)NC1CCCC1 returned DAX1 inh-1 -1, hgDAF12 agonist 1, DAX1 inh-2 0, hcDAF12 agonist 0 and ssDAF12 agonist -1.
`C=CCn1c(O)c(N=Nc2ccccc2[N+](=O)[O-])c2ccccc21` gave DAX1 inh-1 1, hgDAF12 agonist 5, DAX1 inh-2 1, hcDAF12 agonist 6.7*, ssDAF12 agonist 1.1*, LXRb hcDAF ctr 0 and hcDAF12 ag 8.4*.
O=C(NCCc1ccccc1)c1ccc(S(=O)(=O)N2CCCCC2)cc1 was read as DAX1 inh-1 0, hgDAF12 agonist 0, DAX1 inh-2 1, hcDAF12 agonist -2 and ssDAF12 agonist -2.
For Cc1ccc(Nc2ncc3c(n2)CC(C)CC3=O)c(C)c1 (centres undefined) the results were DAX1 inh-1 2, hgDAF12 agonist 10, DAX1 inh-2 4, hcDAF12 agonist 7.1*, Wee1 degr inh -1, ssDAF12 agonist 0, LXRb hcDAF ctr 1 and hcDAF12 ag 5.
For CCC(=O)N(c1ccccc1)C1CCN(C(=O)C(Cc2ccccc2)NC(C)=O)CC1 (centres undefined) the results were DAX1 inh-1 0, hgDAF12 agonist 0, hcDAF12 agonist 1 and ssDAF12 agonist 0.
O=C(CSc1nnc(-c2cccnc2)n1Cc1ccco1)c1ccccc1 was read as DAX1 inh-1 1, hgDAF12 agonist -2, DAX1 inh-2 1, hcDAF12 agonist 6.6*, Wee1 degr inh -2, ssDAF12 agonist -1, LXRb hcDAF ctr 0 and hcDAF12 ag 2.
Screening CCC(C)N(C(=O)CSc1nncn1C)C1CCS(=O)(=O)C1 (centres undefined) returned DAX1 inh-1 0, hgDAF12 agonist 0, DAX1 inh-2 0, hcDAF12 agonist -1 and ssDAF12 agonist -1.
COc1cccc(C(=O)NC(=S)Nc2cccnc2)c1 was read as DAX1 inh-1 1, hgDAF12 agonist 7, DAX1 inh-2 0, hcDAF12 agonist 7.8*, Wee1 degr inh 4, ssDAF12 agonist 1.0*, LXRb hcDAF ctr 0 and hcDAF12 ag 1.
O=C(NN=Cc1ccc(-c2ccccc2)cc1)c1cc(-c2ccc(Cl)cc2)n[nH]1 was read as DAX1 inh-1 0, hgDAF12 agonist 2, hcDAF12 agonist 0 and ssDAF12 agonist -1.
O=C(N/N=C/c1cc2ccccc2[nH]1)c1ccccc1Cl was read as DAX1 inh-1 0, hgDAF12 agonist 6, DAX1 inh-2 2, hcDAF12 agonist 6.6*, Wee1 degr inh 1, ssDAF12 agonist 0, LXRb hcDAF ctr 0 and hcDAF12 ag 4.
Screening COc1ccccc1Cc1c(C(C)(C)C)nc2ccc(C)cn12 returned DAX1 inh-1 0, hgDAF12 agonist 7, hcDAF12 agonist 6.6*, ssDAF12 agonist 1, LXRb hcDAF ctr 0 and hcDAF12 ag 4.
Cc1cc(Oc2nc3ccccn3c(=O)c2/C=C(\C#N)C(=O)NC2CCS(=O)(=O)C2)ccc1Cl (centres undefined) was read as DAX1 inh-1 0, hgDAF12 agonist -2, DAX1 inh-2 -1, hcDAF12 agonist 0 and ssDAF12 agonist -1.

Compound activity: PubChem BioAssay, The Scripps Research Institute Molecular Screening Center
